Measurements: the supplement of paper PMC9177965

Assays:
[1] = system: HT29 RNF43 G659fs (RNF43 659mut, CRISPR-edited); test: cell viability activity relative to DMSO (negative = inhibition); higher = more viable cells (less growth inhibition); settings: 5 µM; 96 h
Experimental: (§1)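 Broad Repurposing Library primary screen at a single dose of 5 uM. HT29 sg-Ctrl and HT29 RNF43 G659fs CRISPR-edited isogenic cells were seeded at 2500 cells/well in 384-well plates in duplicate and treated for 96 h. Viability was read by CellTiter-Glo and reported as % activity relative to DMSO, with MG132 as the positive control (negative = growth inhibition).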

[2] = system: HT29 sg-Ctrl (RNF43 wildtype); test: as above; settings: 5 µM; 96 h
Experimental: as §1

Row | Structure (SMILES) | cell viability activity [1] [%] | cell viability activity [2] [%]
1 | CN1CCN(CCCN2c3ccccc3Sc3ccc(C(F)(F)F)cc32)CC1 | -34.4 | -18.8
2 | O=C(Nc1ccccc1-c1cn2c(CN3CCNCC3)csc2n1)c1cnc2ccccc2n1 | -74.8 | -81.8
3 | CCN(CC)Cc1ccc2cc(COC(=O)Nc3ccc(C(=O)NO)cc3)ccc2c1 | -91.4 | -84.2
4 | CN1CCc2c(c3ccccc3n2Cc2ccccc2)C1 | -59.2 | -56.9
5 | CN(C)CCCCC(=O)Nc1ccc(NC(=S)NC(=O)c2ccc(C(C)(C)C)cc2)cc1 | -85.9 | -91.9
6 | CCCCCCCCCCCCCCCC[N+](C)(C)CCN(Cc1ccc(OC)cc1)c1ncccn1 | -95.1 | -94.5
7 | Nc1nccc2c1ncn2[C@@H]1C=C(CO)[C@@H](O)[C@H]1O | -41.6 | -40.1
8 | CN(C)C(=O)CCSC(SCCC(=O)O)c1cccc(/C=C/c2ccc3ccc(Cl)cc3n2)c1 (configuration not stated) | -22.6 | 5.04
9 | CN(C)Cc1ccc(S(=O)(=O)n2ccc(/C=C/C(=O)NO)c2)cc1 | -72.5 | -64.6
10 | COc1c/c(=C2\C=c3ccccc3=N2)[nH]/c1=C\c1[nH]c(C)cc1C | -93.8 | -88.7
11 | COC(=O)Nc1ccc(-c2nc(N3CCOCC3)c3cnn(C4CCN(C(=O)OC)CC4)c3n2)cc1 | -50 | -38
12 | OCc1ccc(-c2ccc(-c3ccc(CO)s3)o2)s1 | -51.5 | -42.8
13 | CN(NC(=O)CC(=O)NN(C)C(=S)c1ccccc1)C(=S)c1ccccc1 | -30.6 | -15.3
14 | O=C(O)c1ccc(-n2nc(-c3ccccc3O)nc2-c2ccccc2O)cc1 | -27.9 | -27.1
15 | CN1CCN(c2ccc(OC(F)(F)F)c(Nc3ncc4c(n3)-c3c(c(C(N)=O)nn3CCO)CC4)c2)CC1 | -69 | -82.8
16 | C=CCNC1=C2C[C@@H](C)C[C@H](OC)[C@H](O)[C@@H](C)/C=C(\C)[C@H](OC(N)=O)[C@@H](OC)/C=C\C=C(/C)C(=O)NC(=CC1=O)C2=O | -90.1 | -83.4
17 | O=C(/C=C\n1cnc(-c2cc(C(F)(F)F)cc(C(F)(F)F)c2)n1)N1CC(F)(F)C1 | -72.2 | -68
18 | CCc1c(O)cc(O)c(C(=O)c2ccc(OCCN3CCOCC3)c(OC)c2)c1CC(=O)N(CCOC)CCOC | -93 | -90
19 | CNC(=O)c1cccc(-c2ccc3c(N4CCOC[C@@H]4C)nc(N4CCOC[C@@H]4C)nc3n2)c1 | -62.5 | -42.8
20 | CCOc1cc2ncc(C#N)c(Nc3ccc(OCc4ccccn4)c(Cl)c3)c2cc1NC(=O)/C=C/CN(C)C | -50.3 | -30.9
21 | COc1ccc2[nH]c3c(-c4cccc5ccccc45)nccc3c2c1 | -69.1 | -60.2
22 | CS[C@H]1SC[C@H]2C(=O)N(C)[C@@H](C(C)C)C(=O)OC[C@@H](NC(=O)c3cnc4ccccc4n3)C(=O)N[C@@H](C)C(=O)N(C)[C@@H]1C(=O)N(C)[C@@H](C(C)C)C(=O)OC[C@@H](NC(=O)c1cnc3ccccc3n1)C(=O)N[C@@H](C)C(=O)N2C | -88 | -86.6
23 | CCC1=C[C@@H]2CN(C1)Cc1c([nH]c3ccccc13)[C@@](C(=O)OC)(c1cc3c(cc1OC)N(C)[C@H]1[C@@](O)(C(=O)OC)[C@H](OC(C)=O)[C@]4(CC)C=CCN5CC[C@]31[C@@H]54)C2 | -62.4 | -40
24 | Cn1c(=O)n(-c2ccc(C(C)(C)C#N)cc2)c2c3cc(-c4cnc5ccccc5c4)ccc3ncc21 | -56.8 | -44.1
25 | C[C@H]1O[C@H](O[C@H]2[C@H](O)[C@@H](O)[C@@H](O[C@H]3[C@H](O)[C@@H](O)C(O)O[C@@H]3CO)O[C@@H]2CO)[C@H](O)[C@@H](O)[C@@H]1N[C@H]1C=C(CO)[C@@H](O)[C@H](O)[C@H]1O (some centres not stated) | -83.5 | -86.3

Row | Structure (SMILES) | cell viability activity [1] [%] | cell viability activity [2] [%]
26 | Clc1ccc2c(c1)CCc1cccnc1C2=C1CCNCC1 | -39.8 | -28.4
27 | C=C1C(=O)O[C@H]2[C@H]1CC/C(C)=C/CC[C@@]1(C)O[C@@H]21 | -28.1 | -6.73
28 | C#Cc1cccc(Nc2ncnc3cc(OC)c(OCCCCCCC(=O)NO)cc23)c1 | -90.3 | -71
29 | CNC(=O)CN1CCC(Oc2cc3c(Nc4cccc(Cl)c4F)ncnc3cc2OC)CC1 | -41.9 | -24.1
30 | COc1ccc(CCCOC(Cn2ccnc2)c2ccc(OC)cc2)cc1 (configuration not stated) | -67.2 | -31.3
31 | CCCCCCCCCCCCCCCC[N+](C)(C)C | -84.6 | -74.2
32 | c1cncc(CN2CCC(n3ncc4c(N5CCOCC5)nc(-c5ccc6[nH]ccc6c5)nc43)CC2)c1 | -74.3 | -75.2
33 | c1cc(-c2cnn3cc(-c4ccc(N5CCNCC5)cc4)cnc23)c2cccnc2c1 | -97.7 | -96.2
34 | CO[C@@H](C(=O)N1Cc2[nH]nc(NC(=O)c3ccc(N4CCN(C)CC4)cc3)c2C1)c1ccccc1 | -62 | -55.5
35 | CCn1c2ccccc2c2cc(Nc3ccnc(NCCCN4CCOCC4)n3)ccc21 | -79.7 | -84.9
36 | COc1cccc(Nc2ncnn3ccc(CN4CC[C@@H](N)[C@H](O)C4)c23)c1 | -24 | -31.4
37 | COc1cc(NC(C)CCCN)c2ncccc2c1 (configuration not stated) | -52.7 | -22.4
38 | Nc1nc(Nc2ccc(S(N)(=O)=O)cc2)nn1C(=O)c1c(F)cccc1F | -23.1 | -26.5
39 | Cc1nc(Nc2n[nH]c3c2CN(C(=O)N[C@H](CN(C)C)c2ccccc2)C3(C)C)c2sccc2n1 | -73.8 | -79.1
40 | CCCCc1nc2cc(/C=C/C(=O)NO)ccc2n1CCN(CC)CC | -99.3 | -98.6
41 | Cn1cc(-c2ccncc2)c(-c2ccc(OCc3ccc4ccccc4n3)cc2)n1 | -46.2 | -38.8
42 | Clc1ccc(C2(c3ccc(-c4cn[nH]c4)cc3)CCNCC2)cc1 | -71.5 | -86.8
43 | COc1cc(NC(=O)Nc2cccc(CNC(=O)O[C@H]3CCOC3)c2)ccc1-c1cnco1 | -41.5 | -23.6
44 | OC[C@H]1O[C@@H](Oc2cc(O)cc(/C=C/c3ccc(O)cc3)c2)[C@H](O)[C@@H](O)[C@@H]1O | -34.4 | -36
45 | CS(=O)(=O)N1CCc2c(-c3cnc(N)nc3)nc(N3CCOCC3)nc21 | -53.1 | -25.2
46 | O=C(CCCCCCC(=O)Nc1cccnc1)NO | -42.9 | -42.7
47 | CN(C)C/C=C/C(=O)Nc1cc2c(Nc3ccc(F)c(Cl)c3)ncnc2cc1O[C@H]1CCOC1 | -26.4 | -19.3
48 | COC(=O)Nc1nc2cc(C(=O)c3ccccc3)ccc2[nH]1 | -58.1 | -51.4
49 | CC(C=CC(=O)NO)=CC(C)C(=O)c1ccc(N(C)C)cc1 (configuration not stated) | -95.2 | -94.9
50 | COC(=O)C1=C(C#N)NC(C)=C(C(=O)OC(C)C)C1c1cccc([N+](=O)[O-])c1 (configuration not stated) | -44.7 | -65.8

Row | Structure (SMILES) | cell viability activity [1] [%] | cell viability activity [2] [%]
51 | CC(C)NCCCn1c(Sc2cc3c(cc2I)OCO3)nc2c(N)ncnc21 | -87 | -85.8
52 | COc1ccc(S(=O)(=O)Nc2cccnc2Nc2ccc(O)cc2)cc1 | -63.9 | -55.9
53 | CO[C@@H]1[C@H](N(C)C(=O)c2ccccc2)C[C@H]2O[C@]1(C)n1c3ccccc3c3c4c(c5c6ccccc6n2c5c31)C(=O)NC4 | -53.8 | -61.4
54 | CCCCCCCCCc1ccc(OCCOCCOCCOCCOCCOCCOCCOCCOCCO)cc1 | -55.9 | -22.3
55 | Cc1c(C(=O)N2CCOc3ccc(-c4ccc(N)nc4)cc3C2)ccc(S(C)(=O)=O)c1F | -41.2 | -32.1
56 | NC(=S)N/N=C/c1ncccc1N | -58.9 | -69.1
57 | CC(C)n1nc(-c2ccc3oc(N)nc3c2)c2c(N)ncnc21 | -74.9 | -52.5
58 | CC(C)CCN1c2nc(Nc3cc(F)c(O)c(F)c3)ncc2N(C)C(=O)C1C (configuration not stated) | -29.4 | 4.41
59 | Cc1[nH]c2ccccc2c1CCNCc1ccc(/C=C/C(=O)NO)cc1 | -99.3 | -96.1
60 | CC(C)[C@H]1c2ccc(F)cc2CC[C@@]1(CCN(C)CCCc1nc2ccccc2[nH]1)OC(=O)C1CC1 | -90 | -90.4
61 | CC(=O)Nc1nc(C)c(-c2ccc(Cl)c(S(=O)(=O)NCCO)c2)s1 | -53.2 | -38.4
62 | Nc1nc(=S)c2ncn([C@@H]3O[C@H](CO)[C@@H](O)[C@H]3O)c2[nH]1 | -80.3 | -76.6
63 | Nc1ccccc1NC(=O)c1ccc(CNC(=O)OCc2cccnc2)cc1 | -71.7 | -77.2
64 | C[C@H]1O[C@@H](O[C@H]2CC[C@@]3(C)[C@H](CC[C@@H]4[C@@H]3C[C@@H](O)[C@]3(C)[C@@H](C5=CC(=O)OC5)CC[C@]43O)C2)C[C@H](O)[C@@H]1O[C@H]1C[C@H](O)[C@H](O[C@H]2C[C@H](O)[C@H](O[C@@H]3O[C@H](CO)[C@@H](O)[C@H](O)[C@H]3O)[C@@H](C)O2)[C@@H](C)O1 |  | -91.5
65 | CC(=O)c1ccc2c(c1)[C@@H]1C=CC[C@@H]1[C@H](c1cc3c(cc1Br)OCO3)N2 | -69.9 | -56.9
66 | Cc1ccc([N+](=O)[O-])cc1S(=O)(=O)N(C)/N=C/c1cnc2ccc(Br)cn12 |  | -94.4
67 | Cn1ncc(Cl)c1-c1cc(C(=O)N[C@H](CN)Cc2ccc(F)c(F)c2)oc1Cl |  | -61.1
68 | Fc1ccc(-n2cc(CCCCN3CCC4(CC3)OCc3ccccc34)c3ccccc32)cc1 |  | -62.5
69 | CNC(=O)c1c(F)cccc1Nc1nc(Nc2cc3c(cc2OC)CCN3C(=O)CN(C)C)nc2[nH]ccc12 | -31.8 | -35
70 | CC[C@]1(O)C[C@H]2CN(CCc3c([nH]c4ccccc34)[C@@](C(=O)OC)(c3cc4c(cc3OC)N(C=O)[C@H]3[C@@](O)(C(=O)OC)[C@H](OC(C)=O)[C@]5(CC)C=CCN6CC[C@]43[C@@H]65)C2)C1 | -28.3 | -54.5
71 | C[C@H](Oc1ccc(S(C)(=O)=O)cc1C(=O)N1CCN(c2ncc(C(F)(F)F)cc2F)CC1)C(F)(F)F | -65.2 | -57.9
72 | Cc1nc(-c2cn3c(n2)-c2ccc(-c4cnn(C(C)(C)C(N)=O)c4)cc2OCC3)n(C(C)C)n1 | -53.2 | -48.5
73 | CC[C@@H](C)Nc1cc(C(=O)N[C@H]2C[C@H]3CC[C@@H](C2)N3c2ccc(C(=O)C3CC3)cn2)c(C)cc1C(N)=O | -85.8 | -84.4
